According to PubChem BioAssay (EPA / NIEHS):
Several values for one entry are separate records, joined by “and”; a condition that tells them apart may be missing. Equal values may be shown once. The source holds several records for some structures; these can differ, active in one and inactive in another. Activity calls are given as the source filed them. How the source made its calls: active means hit-call score of the fitted dose curve at least 0.9, where 1 is the maximum; inactive means score below 0.9.

Each compound was assayed against Bile acid receptor (Homo sapiens) (UniProt Q96RI1) (assay: ATG_IR1_CIS: Attagene CIS-FACTORIAL HepG2 Assay for human Nuclear Receptor Subfamily 1 Group H Member 4 (NR1H4), IR1 submotif (AID 2282946)). Details: IR1 reporter transcription, actives raise or lower the signal.
Bile acid receptor (Homo sapiens), sequence (Q96RI1 whole entry, looked up): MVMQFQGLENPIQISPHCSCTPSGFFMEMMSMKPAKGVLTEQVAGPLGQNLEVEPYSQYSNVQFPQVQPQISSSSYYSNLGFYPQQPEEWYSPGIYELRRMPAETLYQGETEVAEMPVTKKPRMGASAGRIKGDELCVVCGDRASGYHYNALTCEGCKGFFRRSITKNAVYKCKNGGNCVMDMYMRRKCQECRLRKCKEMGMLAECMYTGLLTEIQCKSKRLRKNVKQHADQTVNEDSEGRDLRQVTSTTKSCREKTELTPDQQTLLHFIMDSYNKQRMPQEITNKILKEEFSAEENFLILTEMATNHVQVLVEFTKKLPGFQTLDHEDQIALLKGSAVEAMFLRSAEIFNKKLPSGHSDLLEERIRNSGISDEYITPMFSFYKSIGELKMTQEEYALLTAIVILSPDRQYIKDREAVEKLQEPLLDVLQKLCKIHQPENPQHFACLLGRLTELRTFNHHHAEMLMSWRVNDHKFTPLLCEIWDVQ
Procedure: ATG_CIS is a cell-based, multiplexed-readout assay that uses HepG2, a human liver cell line, with measurements taken at 24 hours after chemical dosing in a 24-well plate.ATG_IR1_CIS is one of 52 assay component(s) measured or calculated from the ATG_CIS assay. It is designed to make measurements of mRNA induction, a form of inducible reporter, as detected with fluorescence intensity signals by Reverse transcription polymerase chain reaction (RT-PCR) and Capillary electrophoresis technology.Data from the assay component ATG_IR1_CIS was analyzed into 1 assay endpoint. This assay endpoint, ATG_IR1_CIS, was analyzed with bidirectional fitting relative to DMSO as the negative control and baseline of activity. Using a type of inducible reporter, measures of mRNA for gain or loss-of-signal activity can be used to understand the reporter gene at the transcription factor-level as they relate to the gene NR1H4. Furthermore, this assay endpoint can be referred to as a primary readout, because this assay has produced multiple assay endpoints where this one serves a reporter gene function. To generalize the intended target to other relatable targets, this assay endpoint is annotated to the nuclear receptor intended target family, where the subfamily is non-steroidal.
Human liver HepG2 cells are transiently transfected with multiple reporter transcription units (MRTUs) in 6-well plates using FuGene 6 reagent (Roche; 3 ml FuGene/1 mg DNA). The MRTU constructs are regulated by a cis-regulating element (promoter). […] A major difference between the CIS and TRANS system is that in CIS activities of endogenous TFs are measured, whereas the TRANS assay evaluates changes in activities of exogenous, chimeric NR-Gal4 proteins. […] At the end of 24 hour incubation, total RNA was isolated using TriZol reagent (Invitrogen). The isolated RNA is then reverse-transcribed using oligo(dT) primer and Mo-MLV reverse transcriptase (Invitrogen) with DNAse I (Ambion) treatment for 30 min. The one-tenth of the produced cDNA was amplified by PCR using Taq DNA polymerase (Invitrogen) and two reporter sequence-specific primers. The PCR products were fluorescently labeled by primer extension with 6-arboxyfluorescein (6-FAM) 5'-labeled reporter sequence-specific primer (2 min at 95 C, 20 s at 68 C and 10 min at 72 C) and these products were digested with 5U of HpaI (New England Biolabs) for 2h at 37 C. The fragments were purified using Qiaquick PCR columns (Qiagen), analyzed on an ABI 3130xL genetic analyzer (Applied Biosystems) with peak positions identified by using a set of X-rhodamine (ROX)-labeled MapMarker1000 molecular weight standards (BioVentures). The raw capillary electrophoresis data was processed using Attagraph software (Attagene).
For `OCCN1CN(CCO)CN(CCO)C1`, the outcome was “inactive”.
For `O=C(NO)c1ccccc1`, the AC50 was 10.8 µM (active) and 19.5 µM (active) and the outcome was “inactive”.
In the case of `CCCCCc1ccc(O)cc1`, the outcome is reported as “inactive”.
With `Oc1cc2ccccc2cc1O` the outcome was “inactive”.
In the case of `Cc1ccccc1OCC(=O)O`, the outcome is reported as “inactive”.
With `CCCCC=O` the outcome was “inactive”.
With `CN(Cc1cnc2nc(N)nc(N)c2n1)c1ccc(C(=O)N[C@@H](CCC(=O)O)C(=O)O)cc1` the outcome was “inactive”.
For `Nc1ccc(O)c(C(=O)O)c1`, the outcome was “inactive”.
`O=C(C=C(O)C(F)(F)F)C(F)(F)F` was tested, and the outcome was “inactive”.
For `CC(C)(O)C(=O)c1ccccc1`, the outcome was “inactive”.
`O=C(CC(=O)C(F)(F)C(F)(F)C(F)(F)F)c1cccs1` was tested, and the outcome was “inactive”.
With `CCOC(OCC)C(=O)c1ccccc1` the outcome was “inactive”.
With `O=C1Cc2ccccc2N1c1c(Cl)cccc1Cl` the AC50 was 100 µM (active).
In the case of `FC(F)(F)C(F)(F)C(F)(F)Br`, the outcome is reported as “inactive”.
`C=CC(=O)OCCC(F)(F)C(F)(F)C(F)(F)C(F)(F)C(F)(F)C(F)(F)C(F)(F)C(F)(F)F` was tested, and the outcome was “inactive”.
In the case of `O=C(O)CCC(F)(F)C(F)(F)C(F)(F)C(F)(F)C(F)(F)F`, the outcome is reported as “inactive”.
`O=S(=O)(c1ccc(OCc2ccccc2)cc1)c1ccccc1O` was tested, and the AC50 was 56 µM (active).
`CC(=O)CC(C)C` was tested, and the outcome was “inactive”.
For `Brc1cc(Br)c(Oc2c(Br)cc(Br)c(Br)c2Br)cc1Br`, the outcome was “inactive”.
`C=CC(=C)CC/C=C(\C)CCC=C(C)C` was tested, and the outcome was “inactive”.
In the case of `c1cc2cccc3c4cccc5cccc(c(c1)c23)c54`, the outcome is reported as “inactive”.
`Oc1cccc2c(O)cccc12` was tested, and the outcome was “inactive”.
In the case of `c1ccc(CNc2ncnc3c2ncn3C2CCCCO2)cc1` (stereo not given), the outcome is reported as “inactive”.
In the case of `FC(OC(F)(F)C(F)(F)C(F)(F)F)C(F)(F)F` (stereo not given), the outcome is reported as “inactive”.
`CC1=NN(c2ccccc2)C(=O)C1` was tested, and the outcome was “inactive”.
For `CCCCCCCCC(C)=O`, the outcome was “inactive”.
With `COc1ccccc1NC(=O)c1cc2ccccc2cc1O` the AC50 was 68.8 µM (active).
In the case of `Cc1cncc(C)c1`, the outcome is reported as “inactive”.
In the case of `c1cc[nH]c1`, the outcome is reported as “inactive”.
With `CCCCCCCCCCCCCC[n+]1ccccc1` the outcome was “inactive”.
For `CCOC=O`, the outcome was “inactive”.
`CCCCCCCCCCCC[N+](C)(C)Cc1ccccc1` was tested, and the outcome was “inactive”.
With `CCOC=C(C(=O)OCC)C(=O)OCC` the outcome was “inactive”.
With `CCC(C)c1nccnc1OC` (stereo not given) the outcome was “inactive”.
For `CCCCCC(C)OC(=O)COc1ccc(Cl)c2cccnc12` (stereo not given), the outcome was “inactive”.
With `O=P(O)(O)CCC(F)(F)C(F)(F)C(F)(F)C(F)(F)C(F)(F)C(F)(F)C(F)(F)C(F)(F)F` the outcome was “inactive”.
With `Clc1ccc2c(Cl)ccnc2c1` the outcome was “inactive”.
In the case of `CC1CNCC(C)O1` (stereo not given), the outcome is reported as “inactive”.
In the case of `FC(F)(F)N1C(F)(F)C(F)(F)OC(F)(F)C1(F)F`, the outcome is reported as “inactive”.
